# Measurements as given in PubChem BioAssay (NCATS).
# “And” between values parts separate entries of the source, which are not always exact repeats. Equal entries are not always repeated. Inconclusive results are not listed. The source made the active and inactive calls. Unless noted, calls come from the whole dose curve; as a rule, active = well fitted curve in the direction sought with a large enough effect; inconclusive = small, poorly fitted or top-dose-only effect, or another doubt; inactive = no such curve, though single readings can be large; an effect the other way counts as inactive or inconclusive.
# Key:
# [1] = qHTS Assay for Lipid Storage Modulators (AID 1519; calls by dose curve; for activity change, negative = inhibition: % is set by controls: 0 for no effect and ±100 for the full control effect); conditions: Drosophila S3 cells, BODIPY lipid droplet/cell ratio, laser cytometry, cells loaded with oleic acid
# Outline: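 Cells seeded at 5,000 per well were treated with compounds over a concentration series and loaded with oleic acid (400 uM, as added). Lipid droplet fluorescence (488 nm excitation, 500-530 nm channel) was read by laser-scanning cytometry and normalized to 20 uM Triacsin C.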
# [2] = target: Alpha-galactosidase A (Homo sapiens) (UniProt P06280); test: Counterscreen for Glucocerebrosidase Inhibitors: qHTS Assay for Human alpha-Galactosidase at pH 4.5 (AID 992); conditions: purified enzyme, fluorogenic substrate; series mostly up to 76.9 µM; note: 0% is about no effect
# Outline: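 Quantitative HTS: compounds tested from 0.7 nM up to 77 uM against 2 nM enzyme with 80 uM 4-MU alpha-D-galactopyranoside. The 20 min room-temperature reaction is stopped with 1M NaOH/1M glycine, pH 10.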
# [3] = target: alpha-glucosidase (Oryza sativa, rice) (UniProt Q653V4); test: Counterscreen for Glucocerebrosidase Inhibitors: qHTS Assay for Rice alpha-Glucosidase at pH 5.0 (AID 997); conditions: rice alpha-glucosidase enzyme activity; series mostly up to 76.9 µM;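 note: 0% = full activity with enzyme and -100% = basal without enzyme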
# Outline: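 Rice alpha-glucosidase (4 nM final) with 400 uM 4-methylumbelliferyl-alpha-D-glucopyranoside in citrate buffer pH 5.0, 20 min at room temperature, stopped at pH 10; fluorescence 365/440 nm, compounds 0.7 nM–77 uM, AC50 from Hill fits.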
# [4] = target: Alpha-galactosidase (Coffea arabica) (UniProt Q42656); test: Counterscreen for Glucocerebrosidase Inhibitors: qHTS Assay for Coffee Bean alpha-Galactosidase at pH 5.9 (AID 998); conditions: coffee bean alpha-galactosidase enzyme assay; series mostly up to 76.9 µM;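 note: plate controls were uninhibited enzyme for no effect and no-enzyme basal signal for full effect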
# Outline: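 Compounds were titrated from 0.7 nM to 77 uM against green coffee bean alpha-galactosidase (2 nM) using 80 uM fluorogenic 4-methylumbelliferyl substrate. After 20 min at room temperature, reactions were stopped at pH 10 and read by fluorescence.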
# [5] = Validation of Assay for Modulators of Lamin A Splicing (AID 1459; active = well fitted curve in the direction sought with a large enough effect in the signal ratio; the % refers to the signal ratio;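 note: cells exposed to compound for two days before reading; 0% is about no effect; ratio rise marks activators and ratio drop marks inhibitors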); conditions: Lamin A splicing dual RFP/GFP fluorescence reporter; series mostly up to 9.22 µM
# Outline: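 Splicing correction is reported by an EGFP-containing lamin A minigene in stably transfected S3 HeLa cells, while DsRed2 controls for viability and nonspecific signal. Cells are exposed to compounds for 48 hrs before the GFP over RFP ratio is taken.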
# [6] = target: DNA repair nuclease/redox regulator APEX1 (Homo sapiens) (UniProt P27695); test: qHTS Validation Assay for Inhibitors of the Human Apurinic/apyrimidinic Endonuclease 1 (APE1) (AID 1705;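 note: TAMRA fluorescence gain over two minutes as APE1 cuts a quenched THF abasic duplex; % is set by controls: 0 for no effect and ±100 for the full control effect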); conditions: purified APE1 endonuclease activity, fluorescence, titration; series mostly up to 57.1 µM
# Outline: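 Endonuclease activity of human APE1 is followed as dequenching when the enzyme incises a tetrahydrofuran abasic site in a short duplex labelled 5'-TAMRA/3'-BHQ-2 (50 nM final), after 15 min enzyme–compound preincubation at room temperature.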
# [7] = Counterscreen for APE1 Inhibitors: Fluorescent Dye Displacement Validation Assay (AID 1707); conditions: fluorescent dye displacement from DNA; series mostly up to 57.1 µM;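 note: plate controls were ThO with dsDNA and no compound for no effect and ThO without dsDNA for full effect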
# Text: In order to distinguish true inhibitors of DNA-processing enzymes from promiscuous DNA-binding compounds among screening assay hits, we developed a homogeneous and miniaturized assay based on fluorescent dye displacement test as originally described by Tse and Boger (Accounts of Chemical Research (2004) 37: 61-69). The assay is based on the strong enhancement of fluorescence when Thiazole Orange (ThO) binds to double-stranded DNA: conversely, in the presence of a DNA-binding compound, Thiazole Orange is displaced from the DNA and its fluorescence is reduced.
# Buffer. 50 mM Tris-HCl (pH7.5) containing 50mM NaCl, 2 mM MgCl2, and 0.01% Tween-20.
# Buffer containing 250 nM ThO in columns 3 and 4 as negative control (no dsDNA).
# Reaction mixture: 250 nM ThO and 50 nM dsDNA at final concentration dispensed throughout the plate: in columns 1, 2, 5-48. Column 1 is neutral (100% activity).
# 5''TAMRA- TC ACC FTC GTA CGA CTC
# 3'' AG TGG GAG CAT GCT GAG
# where F denotes tetrahydrofuran.
# Control: Pintool transfer of control compound WB64 (W4761, Sigma-Aldrich) to column 2 of all assay plates as a two-fold 16-point dilution in duplicate (concentration range 5.75 uM - 0.175 nM).
# Four uL of reaction mixtures were dispensed to 1536-well Greiner black solid bottom plates. Compounds (23 nL) were transferred […] in order to measure the endpoint fluorescence using 480 nm excitation and 540 nm emission fluorescence protocol.
# [8] = Cell Viability - LYMP1-002 - Assay at 24 hr (AID 993); conditions: LYMP1-002 lymphoblastoid cells viability; series mostly up to 92.2 µM; note: potency is the fitted concentration of half-maximal effect
# Outline: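 Human lymphoblastoid LYMP1-002 cells (2500/well) treated 24 h at 37 °C; viability as intracellular ATP by CellTiter-Glo luminescence. Tetraoctylammonium bromide as positive control; AC50 from Hill-equation fits of qHTS concentration-response.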
# [9] = Cell Viability - LYMP1-002 - Assay at 40 hr (AID 994); conditions: LYMP1-002 lymphoblastoid cell viability; series mostly up to 92.2 µM; note: potency is the fitted concentration of half-maximal effect; nearly all actives have a fitted effect of over 60% in size
# Outline: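 LYMP1-002 human lymphoblastoid cells (2500/well, complete medium) were treated with compounds for 40 hr at 37 C. Intracellular ATP was measured by CellTiter-Glo luminescence, and AC50 values came from Hill-equation fits of concentration-response data; tetraoctylammonium bromide was the positive control.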
# [10] = Cell Viability - LYMP2-026 (AID 989); conditions: LYMP2-026 lymphoblastoid cell viability, qHTS; series mostly up to 92.2 µM; note: potency is the fitted concentration of half-maximal effect; nearly all actives have a fitted effect of over 50% in size
# Outline: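 Human lymphoblastoid LYMP2-026 cells, 2500/well, exposed to compound 24 h at 37 C in complete medium. Viability as intracellular ATP by CellTiter-Glo luminescence; AC50 from Hill fits of qHTS concentration-response.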
# [11] = measured here: cell count channel max response
# [12] = measured here: lipid channel max response
# Alpha-galactosidase A (Homo sapiens), sequence (P06280 whole entry, looked up): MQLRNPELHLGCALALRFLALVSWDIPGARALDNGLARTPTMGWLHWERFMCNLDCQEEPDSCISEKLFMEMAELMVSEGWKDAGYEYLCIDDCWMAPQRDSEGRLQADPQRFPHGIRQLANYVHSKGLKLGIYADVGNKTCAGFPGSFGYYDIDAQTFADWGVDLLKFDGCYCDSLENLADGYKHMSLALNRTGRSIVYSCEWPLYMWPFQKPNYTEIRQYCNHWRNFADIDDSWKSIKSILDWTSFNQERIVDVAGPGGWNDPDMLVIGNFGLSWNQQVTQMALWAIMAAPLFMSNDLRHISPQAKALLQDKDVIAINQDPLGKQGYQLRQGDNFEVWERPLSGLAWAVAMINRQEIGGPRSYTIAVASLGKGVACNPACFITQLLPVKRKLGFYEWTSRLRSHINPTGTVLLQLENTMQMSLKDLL
# DNA repair nuclease/redox regulator APEX1 (Homo sapiens), sequence (P27695 whole entry, looked up): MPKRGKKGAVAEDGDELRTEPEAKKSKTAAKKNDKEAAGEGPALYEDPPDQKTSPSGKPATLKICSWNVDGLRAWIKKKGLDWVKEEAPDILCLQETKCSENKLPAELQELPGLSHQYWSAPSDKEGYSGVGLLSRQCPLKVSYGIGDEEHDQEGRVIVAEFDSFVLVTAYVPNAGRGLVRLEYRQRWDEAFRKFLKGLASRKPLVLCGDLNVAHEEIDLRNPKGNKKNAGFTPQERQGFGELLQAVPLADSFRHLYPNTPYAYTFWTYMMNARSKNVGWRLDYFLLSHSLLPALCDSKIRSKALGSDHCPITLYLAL
# Alpha-galactosidase (Coffea arabica), sequence (Q42656 whole entry, looked up): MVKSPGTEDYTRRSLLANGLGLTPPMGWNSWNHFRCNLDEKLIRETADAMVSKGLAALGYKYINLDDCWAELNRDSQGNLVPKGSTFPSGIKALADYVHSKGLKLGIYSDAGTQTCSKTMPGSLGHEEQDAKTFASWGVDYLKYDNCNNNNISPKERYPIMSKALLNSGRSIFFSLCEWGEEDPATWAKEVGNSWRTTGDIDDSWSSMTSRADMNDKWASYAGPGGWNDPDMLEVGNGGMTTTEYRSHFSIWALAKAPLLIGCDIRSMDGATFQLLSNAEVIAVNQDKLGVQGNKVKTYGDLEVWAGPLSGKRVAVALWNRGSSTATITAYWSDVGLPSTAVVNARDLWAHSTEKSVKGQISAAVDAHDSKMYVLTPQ
smiles,measurement,setting,value
CCNc1nc(Cl)nc(NCC)n1,"activity change, negative = inhibition",[1]; at 57.5 µM (top of the series),6.1% (inactive)
same,max response,[1]; [11],11.4%
same,max response,[1]; [12],16.8%
COc1ccc(CN2CCNCC2)c(OC)c1OC,"activity change, negative = inhibition",[1]; at 25.7 µM (top of the series),-1.99% (inactive)
same,max response,[1]; [11],-6.25%
same,max response,[1]; [12],-8.59%
Cc1ccc(N=CN(C)C=Nc2ccc(C)cc2C)c(C)c1,"activity change, negative = inhibition",[1]; at 57.5 µM (top of the series),14.3% (inactive)
same,max response,[1]; [11],10.9%
same,max response,[1]; [12],26.2%
CCCCCCCCC(=O)NCc1ccc(O)c(OC)c1,outcome,[2],inactive
same,outcome,[3],inactive
same,outcome,[4],inactive
same,outcome,[5],inactive
same,"activity change, negative = inhibition",[1]; at 57.5 µM (top of the series),-0.202% (inactive) and 0.982% (inactive)
same,max response,[1]; [11],1.44% and 21.8%
same,max response,[1]; [12],3.12% and 22.1%
same,outcome,[6],inactive
same,outcome,[7],inactive
O=C1CC2(CCCC2)CC(=O)N1CCCCN1CCN(c2ncccn2)CC1,"activity change, negative = inhibition",[1]; at 25.7 µM (top of the series),0.205% (inactive)
same,"activity change, negative = inhibition",[1]; at 57.5 µM (top of the series),-2.21% (inactive)
same,max response,[1]; [11],-26.7% and -71.1%
same,max response,[1]; [12],-24.8% and -67.1%
O=C(CCCN1CCC(n2c(=O)[nH]c3ccccc32)CC1)c1ccc(F)cc1,"activity change, negative = inhibition",[1]; at 25.7 µM (top of the series),0.264% (inactive)
same,max response,[1]; [11],-5.85%
same,max response,[1]; [12],-3.11%
COC(=O)C1=C(C)NC(C)=C(C(=O)OC)C1c1ccccc1[N+](=O)[O-],Potency,[8],50.1 µM (active)
same,Potency,[9],39.8 µM (active)
same,outcome,[4],inactive
same,"activity change, negative = inhibition",[1]; at 25.7 µM (top of the series),-3.56% (inactive)
same,"activity change, negative = inhibition",[1]; at 57.5 µM (top of the series),-18.3% (inactive)
same,max response,[1]; [11],-12.4% and 9.66%
same,max response,[1]; [12],-15.8% and -7.21%
CC[n+]1c(-c2ccccc2)c2cc(N)ccc2c2ccc(N)cc21,Potency,[10],15.8 µM (active)
same,Potency,[8],31.6 µM (active)
same,Potency,[9],31.6 µM (active)
same,"activity change, negative = inhibition",[1]; at 57.5 µM (top of the series),1.12% (inactive)
same,max response,[1]; [11],2.87%
same,max response,[1]; [12],6.23%
NC(N)=NC(=O)c1nc(Cl)c(N)nc1N,outcome,[4],inactive
same,"activity change, negative = inhibition",[1]; at 25.7 µM (top of the series),-0.295% (inactive)
same,"activity change, negative = inhibition",[1]; at 57.5 µM (top of the series),-0.935% (inactive) and 5.62% (inactive)
same,max response,[1]; [11],12.3% and 6.32% and 9.51%
same,max response,[1]; [12],15.3% and 5.93% and 17.9%
CC(N)C(=O)OC(C)(C)Cc1ccc(Cl)cc1 (centres undefined),outcome,[5],inactive
same,"activity change, negative = inhibition",[1]; at 57.5 µM (top of the series),9.94% (inactive)
same,max response,[1]; [11],6.48%
same,max response,[1]; [12],18.3%
same,outcome,[6],inactive
same,outcome,[7],inactive
O=C(O)c1nn(Cc2ccc(Cl)cc2Cl)c2ccccc12,outcome,[2],inactive
same,outcome,[3],inactive
same,outcome,[4],inactive
same,outcome,[5],inactive
same,"activity change, negative = inhibition",[1]; at 57.5 µM (top of the series),-2.04% (inactive)
same,max response,[1]; [11],45.4%
same,max response,[1]; [12],43.5%
same,outcome,[6],inactive
same,outcome,[7],inactive
CCCC(C)C1(CC)C(=O)N=C(S)NC1=O (centres undefined),"activity change, negative = inhibition",[1]; at 57.5 µM (top of the series),4.86% (inactive)
same,max response,[1]; [11],-3.79%
same,max response,[1]; [12],1.05%
c1ccc2nc(N3CCNCC3)ccc2c1,outcome,[2],inactive
same,outcome,[3],inactive
same,"activity change, negative = inhibition",[1]; at 25.7 µM (top of the series),-1.91% (inactive)
same,"activity change, negative = inhibition",[1]; at 57.5 µM (top of the series),4.37% (inactive) and 6.17% (inactive)
same,max response,[1]; [11],-6.47% and 8.94% and 1.83%
same,max response,[1]; [12],-9.05% and 14.3% and 11.9%
same,outcome,[6],inactive
same,outcome,[7],inactive
